# Assay results taken from PubChem BioAssay (EPA / NIEHS).
# Records with an inconclusive call do not appear. The source made the active and inactive calls. The calls were made as follows, unless noted: active = hit-call score of the fitted dose curve at least 0.9, where 1 is the maximum; inactive = score below 0.9.
# Experiments:
# [1] = read-out: Monokine induced gamma interferon (MIG), CXCL9 (gene 4283); assay: BSK_3C_MIG: BioMAP Diversity Plus: 3C Assay for Monokine induced gamma interferon (MIG) Biomarker Activity (AID 2283021); settings: primary human endothelial cells (HUVEC); actives raise or lower the signal;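 as to AC50: MIG protein level measured by immunoassay in the treated endothelial cultures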
# Outline: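 ELISA measurement of MIG in human umbilical vein endothelial cells 24 h after treatment. Cytotoxicity tracked by SRB staining in parallel cultures; gain or loss of signal fitted relative to DMSO.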
# [2] = molecular target: human Vitamin D Receptor (VDR), VDR (gene 7421) (UniProt P11473); assay: ATG_VDR_TRANS: Attagene TRANS-FACTORIAL HepG2 Assay for human Vitamin D Receptor (VDR) (AID 2283022; active = hit-call score of the fitted dose curve at least 0.9, where 1 is the maximum)
# Outline: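 Steps: transfect HepG2 with GAL4-UAS-driven reporter constructs; dose compounds 24 h; isolate RNA, reverse-transcribe, PCR-amplify with 6-FAM-labelled primer extension and HpaI digestion; quantify fragments by capillary electrophoresis relative to DMSO.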
# [3] = BSK_3C_SRB: Viability Assessment in the BioMAP Diversity Plus: 3C Assay (AID 2283023); settings: primary human endothelial cells (HUVEC);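 also: fitted both ways against DMSO so a hit may be signal rise or drop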
# Outline: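 Absorbance at 560 nm of sulforhodamine B-stained (0.1%) total protein served as a cytotoxicity readout in human umbilical vein endothelial cells, 24 h after chemical treatment. Signal was fitted bidirectionally relative to DMSO.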
# [4] = read-out: Matrix Metallopeptidase 1 (MMP1), MMP1 (gene 4312); assay: BSK_BE3C_MMP1: BioMAP Diversity Plus: BE3C Assay for Matrix Metallopeptidase 1 (MMP1) Biomarker Activity (AID 2283024); settings: primary human bronchial epithelial cells; actives raise or lower the signal
# Outline: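 ELISA measurement of MMP-1 after 24 h compound exposure of primary human bronchial epithelial cells. Changes in either direction fitted relative to DMSO; parallel SRB staining checked overt cytotoxicity.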
# [5] = read-out: Pselectin, SELP (gene 6403); assay: BSK_4H_Pselectin: BioMAP Diversity Plus: 4H Assay for Pselectin Biomarker Activity (AID 2283026); settings: primary human endothelial cells (HUVEC); actives raise or lower the signal
# Outline: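 ELISA of surface P-selectin on HUVEC, 24 h after dosing, with parallel SRB staining (0.1% after 10% TCA fixation, 560 nm) for overt cytotoxicity. Activity fitted in both directions relative to DMSO.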
# [6] = BSK_4H_SRB: Viability Assessment in the BioMAP Diversity Plus: 4H Assay (AID 2283027); settings: primary human endothelial cells (HUVEC);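 also: cells exposed to compound for 24 h before staining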;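 as to AC50: curves fitted both ways versus DMSO so AC50 may be loss or gain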
# Outline: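 Cytotoxicity read-out in primary human endothelial cells: after 24 h compound exposure, cells were TCA-fixed (10%), stained with 0.1% SRB and absorbance taken at 560 nm. Values fitted in both directions relative to DMSO.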
# [7] = BSK_BE3C_SRB: Viability Assessment in the BioMAP Diversity Plus: BE3C Assay (AID 2283028); settings: primary human bronchial epithelial cells
# Outline: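 Cells (human bronchial epithelial, primary) are treated with chemicals, and after 24 h the parallel cultures are fixed in 10% TCA. These are then stained with 0.1% SRB and read at 560 nm. Gain or loss of signal is fitted relative to DMSO.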
# [8] = read-out: Thrombomodulin, THBD (gene 7056); assay: BSK_3C_Thrombomodulin: BioMAP Diversity Plus: 3C Assay for Thrombomodulin Biomarker Activity (AID 2283029); settings: primary human endothelial cells (HUVEC); actives raise or lower the signal
# Outline: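 ELISA measurement of thrombomodulin on HUVEC surface 24 h after chemical dosing; activity fitted in both directions relative to DMSO vehicle.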
# [9] = read-out: Urokinase-type plasminogen activator receptor (uPAR), PLAUR (gene 5329); assay: BSK_4H_uPAR: BioMAP Diversity Plus: 4H Assay for Urokinase-type plasminogen activator receptor (uPAR) Biomarker Activity (AID 2283030); settings: primary human endothelial cells (HUVEC); actives raise or lower the signal
# Outline: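 Cell-surface uPAR ELISA signal, measured 24 h after dosing human umbilical vein endothelial cells, was analyzed with bidirectional fitting relative to DMSO. Parallel SRB staining of total protein tracked overt cytotoxicity.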
# [10] = read-out: Vascular cell adhesion molecule 1 (VCAM1), VCAM1 (gene 7412); assay: BSK_4H_VCAM1: BioMAP Diversity Plus: 4H Assay for Vascular cell adhesion molecule 1 (VCAM1) Biomarker Activity (AID 2283033); settings: primary human endothelial cells (HUVEC); actives raise or lower the signal;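 as to outcome: cell-surface VCAM-1 protein measured by ELISA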
# Outline: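 VCAM-1 ELISA read 24 h after chemical dosing of HUVEC in the BioMAP 4H system, with gain or loss of signal fitted relative to DMSO. Parallel SRB staining (560 nm) checked overt cytotoxicity.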
# [11] = read-out: Interferon-gamma inducible Protein 10 (IP10), CXCL10 (gene 3627); assay: BSK_BE3C_IP10: BioMAP Diversity Plus: BE3C Assay for Interferon-gamma inducible Protein 10 (IP10) Biomarker Activity (AID 2283034); settings: primary human bronchial epithelial cells; actives raise or lower the signal
# Outline: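 IP-10 quantified by ELISA in human primary bronchial epithelial cell cultures at 24 hours post-dosing. Gain or loss of signal fitted relative to DMSO; parallel SRB staining assessed overt cytotoxicity.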
# [12] = read-out: Monokine induced gamma interferon (MIG), CXCL9 (gene 4283); assay: BSK_BE3C_MIG: BioMAP Diversity Plus: BE3C Assay for Monokine induced gamma interferon (MIG) Biomarker Activity (AID 2283035); settings: primary human bronchial epithelial cells; actives raise or lower the signal
# Outline: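 ELISA quantified MIG after 24 h exposure of primary bronchial epithelial cultures, analysed in both directions relative to DMSO. Cytotoxicity tracked in parallel cultures by sulforhodamine B staining.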
# [13] = read-out: Transforming growth factor beta 1 (TGFb1), TGFB1 (gene 7040); assay: BSK_BE3C_TGFb1: BioMAP Diversity Plus: BE3C Assay for Transforming growth factor beta 1 (TGFb1) Biomarker Activity (AID 2283036;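 as to outcome: TGF-b1 protein level measured by ELISA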); settings: primary human bronchial epithelial cells; actives raise or lower the signal
# Outline: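 ELISA readout of TGF-b1 from human lung bronchial epithelial primary cells, taken 24 h post-treatment. Gain or loss of signal fitted relative to DMSO baseline, with parallel SRB staining for overt cytotoxicity.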
# [14] = read-out: Plasminogen activator inhibitor-1 (PAI1), SERPINE1 (gene 5054); assay: BSK_BE3C_PAI1: BioMAP Diversity Plus: BE3C Assay for Plasminogen activator inhibitor-1 (PAI1) Biomarker Activity (AID 2283037); settings: primary human bronchial epithelial cells; actives raise or lower the signal
# Outline: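 PAI-1 was measured by ELISA in human primary bronchial epithelial cultures 24 h after chemical dosing, with cytotoxicity checked by SRB total-protein staining in parallel cultures. Activity was fitted in both directions relative to DMSO.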
# [15] = read-out: urokinase plasminogen activator (uPA), PLAU (gene 5328); assay: BSK_BE3C_uPA: BioMAP Diversity Plus: BE3C Assay for urokinase plasminogen activator (uPA) Biomarker Activity (AID 2283038); settings: primary human bronchial epithelial cells; actives raise or lower the signal;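 as to outcome: uPA protein level quantified by ELISA in cell cultures; uPA read one day after compound addition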
# Outline: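 Bronchial epithelial cells (human, primary); chemical 24 h; uPA by ELISA; bidirectional fit vs DMSO. SRB (0.1%, after 10% TCA fixation, 560 nm) in parallel cultures for cytotoxicity.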
# [16] = read-out: Urokinase-type plasminogen activator receptor (uPAR), PLAUR (gene 5329); assay: BSK_BE3C_uPAR: BioMAP Diversity Plus: BE3C Assay for Urokinase-type plasminogen activator receptor (uPAR) Biomarker Activity (AID 2283039); settings: primary human bronchial epithelial cells; actives raise or lower the signal;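 as to outcome: cells exposed to compound for one day before measurement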
# Outline: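 uPAR levels were measured by ELISA after 24 h compound treatment of primary human bronchial epithelial cells, fitted in both directions relative to DMSO. Parallel SRB staining served as the cytotoxicity read-out.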
# [17] = read-out: Interleukin-6 (IL6), IL6 (gene 3569); assay: BSK_CASM3C_IL6: BioMAP Diversity Plus: CASM3C Assay for Interleukin-6 (IL6) Biomarker Activity for (AID 2283040); settings: primary human coronary artery smooth muscle cells; actives raise or lower the signal
# [18] = read-out: Tissue plasminogen activator (tPA), PLAT (gene 5327); assay: BSK_BE3C_tPA: BioMAP Diversity Plus: BE3C Assay for Tissue plasminogen activator (tPA) Biomarker Activity (AID 2283041); settings: primary human bronchial epithelial cells; actives raise or lower the signal;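 also: tPA level quantified by ELISA one day after compound addition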
# Outline: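 tPA measured by ELISA 24 h after dosing human primary bronchial epithelial cells (BE3C system). Changes in either direction were fitted against DMSO. Parallel cultures were stained with SRB to flag overt cytotoxicity.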
# [19] = read-out: Interleukin-8 (IL8), CXCL8 (gene 3576); assay: BSK_CASM3C_IL8: BioMAP Diversity Plus: CASM3C Assay for Interleukin-8 (IL8) Biomarker Activity (AID 2283042); settings: primary human coronary artery smooth muscle cells; actives raise or lower the signal;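 also: IL-8 protein level quantified by ELISA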
# [20] = BSK_3C_Vis: BioMAP Diversity Plus: 3C Assay for Morphology Visualization (AID 2283025); settings: primary human endothelial cells (HUVEC);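 also: fitted both ways so gain or loss versus DMSO counts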;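 as to AC50: light microscopy image of cell morphology used as background control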
# Outline: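 Light-microscopy visualization of HUVEC cultures at 24 h post-treatment, with DMSO as baseline for bidirectional fitting.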
# Chain of human Vitamin D Receptor (VDR), VDR (gene 7421) (P11473 whole entry, looked up, the tested form may be a part): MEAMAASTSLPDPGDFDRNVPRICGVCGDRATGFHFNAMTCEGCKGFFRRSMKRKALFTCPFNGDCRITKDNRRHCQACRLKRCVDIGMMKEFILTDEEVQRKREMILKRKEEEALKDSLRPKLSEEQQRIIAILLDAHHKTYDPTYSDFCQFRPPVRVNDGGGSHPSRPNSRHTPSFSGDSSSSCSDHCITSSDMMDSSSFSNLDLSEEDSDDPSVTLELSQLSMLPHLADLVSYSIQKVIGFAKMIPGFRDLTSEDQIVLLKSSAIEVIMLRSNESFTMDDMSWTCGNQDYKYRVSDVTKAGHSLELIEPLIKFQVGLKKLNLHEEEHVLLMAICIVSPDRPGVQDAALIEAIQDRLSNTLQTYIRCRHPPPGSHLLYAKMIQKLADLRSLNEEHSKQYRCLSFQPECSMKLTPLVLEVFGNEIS
compound,measurement,setting,value
CC(C)(c1cc(Br)c(OCCO)c(Br)c1)c1cc(Br)c(OCCO)c(Br)c1,AC50,[1],27.6 µM (active)
same,outcome,[2],inactive
same,AC50,[3],19.3 µM (active)
same,AC50,[4],0.911 µM (active)
same,AC50,[5],8.19 µM (active)
same,AC50,[6],16.2 µM (active)
same,outcome,[7],inactive
same,AC50,[8],28.6 µM (active)
same,AC50,[9],11.7 µM (active)
same,AC50,[10],11.4 µM (active)
same,AC50,[11],4.54 µM (active)
same,outcome,[12],inactive
same,outcome,[13],inactive
same,outcome,[14],inactive
same,outcome,[15],inactive
same,outcome,[16],inactive
same,outcome,[17],inactive
same,outcome,[18],inactive
same,outcome,[19],inactive
C=CC(=O)OCC(Br)CBr (configuration not stated),AC50,[1],33 µM (active)
same,AC50,[3],32.5 µM (active)
same,outcome,[4],inactive
same,AC50,[20],16.6 µM (active)
same,AC50,[5],20 µM (active)
same,AC50,[6],31.6 µM (active)
same,outcome,[7],inactive
same,outcome,[8],inactive
same,AC50,[9],32.4 µM (active)
same,AC50,[10],20 µM (active)
same,AC50,[11],23.3 µM (active)
same,AC50,[12],31.4 µM (active)
same,outcome,[13],inactive
same,outcome,[14],inactive
same,outcome,[15],inactive
same,outcome,[16],inactive
same,AC50,[17],26 µM (active)
same,outcome,[18],inactive
same,AC50,[19],30.4 µM (active)
CCCCNc1ccc(NCCCC)c2c1C(=O)c1ccccc1C2=O,outcome,[1],inactive
same,outcome,[3],inactive
same,AC50,[4],6.81 µM (active)
same,outcome,[20],inactive
same,outcome,[5],inactive
same,outcome,[6],inactive
same,outcome,[7],inactive
same,outcome,[8],inactive
same,outcome,[9],inactive
same,outcome,[10],inactive
same,AC50,[11],4.33 µM (active)
same,outcome,[12],inactive
same,AC50,[13],5 µM (active)
same,outcome,[14],inactive
same,AC50,[15],5 µM (active)
same,AC50,[16],6.83 µM (active)
same,outcome,[17],inactive
same,outcome,[18],inactive
same,outcome,[19],inactive
